Source: PubChem BioAssay
Active and inactive are the calls of the source.

Legend:
[1] = A549 cell viability effects, profiling panel, calcein-AM fluorescence, 48 h, basal (AID 1162); conditions: higher = more signal
[2] = adipocyte viability effects, profiling panel, cell-based, 3T3-L1 adipocytes, calcein-AM fluorescence, 48 h, basal (AID 1163); conditions: 3T3-L1 adipocytes viability, higher = more signal
[3] = HepG2 cell viability effects, profiling panel, calcein-AM fluorescence, 48 h, basal (AID 1164); conditions: higher = more signal
[4] = MM1S cell viability effects, profiling panel, calcein-AM fluorescence, 48 h, basal (AID 1165); conditions: higher = more signal;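 note: viability of MM1S multiple myeloma cells under basal unstimulated conditions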
[5] = basal RPMI8226 viability, no added stimulus, profiling panel, cell-based, calcein-AM fluorescence, 48 h, PK04 Diversity Set (AID 1166); conditions: RPMI8226 myeloma viability, higher = more signal;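 note: cells grown under basal conditions without added stimulus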
[6] = basal HepG2 mitochondrial membrane potential changes, profiling panel, cell-based, JC-1 fluorescence, 24 h, 100 nL compound (AID 1167); conditions: higher = more signal
[7] = basal 3T3-L1 adipocyte mitochondrial potential changes, profiling panel, cell-based, JC-1 fluorescence, 3T3-L1 adipocytes, 24 h, 100 nL compound (AID 1168); conditions: JC-1 mitochondrial fluorescence, higher = more signal, called active from +8 up or from −8 down
[8] = basal RPMI8226 mitochondrial membrane potential changes, profiling panel, cell-based, JC-1 fluorescence, 24 h, 100 nL compound (AID 1169); conditions: RPMI8226 myeloma, JC-1 mitochondrial potential fluorescence, higher = more signal
[9] = basal MM1S mitochondrial membrane potential changes, profiling panel, cell-based, JC-1 fluorescence, 24 h, 100 nL compound (AID 1170); conditions: higher = more signal
[10] = A549 lung cancer cell viability effects, profiling panel, resazurin fluorescence, 24 h, PK04 Diversity Set (AID 1171); conditions: higher = more signal, called active from +8 up or from −8 down
Note: test concentration not given here.

SMILES	z-score [1]	z-score [2]	z-score [3]	z-score [4]	z-score [5]	z-score [6]	z-score [7]	z-score [8]	z-score [9]	z-score [10]
O=C1[C@H]2C=C(Br)[C@H](C[C@@H]2OCCCCO)[C@@]12CO2	-0.0982	-1.26	-0.141	-0.723	-2.13	-1.48	0.026 (inactive)	-0.88	-0.147	-0.621 (inactive)
CCOc1cc(C(O)C2C=CC3C(=O)N(c4ccccc4)C(=O)C3N2Nc2ccccc2)ccc1O (stereo not given)	-0.0398	-1.24	0.992	-3.04	0.461	-1.32	-2.33 (inactive)	0.279	-0.817	0.314 (inactive)
COCCOC(=O)N1C(=O)[C@@]2(c3cc(C#CCCO)ccc31)[C@H](C(=O)Nc1nc3ccccc3s1)[C@H]1C(=O)O[C@H](c3ccccc3)[C@H](c3ccccc3)N1[C@@H]2c1ccc(OCCO)cc1	-0.324	-0.0713	0.555	-0.315	-0.234	-3.53	0.823 (inactive)	-0.371	-1.41	1.24 (inactive)
C=CCOC(=O)[C@@H]1[C@H]2C(=O)O[C@H](c3ccccc3)[C@H](c3ccccc3)N2[C@H](c2ccc(OCCOC(=O)[C@@H]3C[C@@H]4C(=O)N[C@@H](Cc5ccccc5)C(=O)N4[C@@H]3c3ccc(O)cc3)cc2)[C@@]12C(=O)Nc1ccc(I)cc12	-1.09	1.39	0.1	0.67	-0.645	-1.56	0.865 (inactive)	-0.451	-1.38	0.128 (inactive)
O=C(c1ccccc1)N1Cc2ccccc2[C@@H]2OC(c3ccc(OCCCO)cc3)=N[C@]2(Cc2ccccc2)C1=O	-1.09	1.27	-0.795	-2.02	-3.92	-0.435	0.166 (inactive)	-1.11	0.106	-1.57 (inactive)
O=C1O[C@H](c2ccccc2)[C@H](c2ccccc2)N2[C@H]1[C@@H](C(=O)Nc1nc3ccccc3s1)[C@]1(C(=O)Nc3ccc(C#CCCO)cc31)[C@H]2c1ccc(OCCO)cc1	0.233	0.205	1.03	-0.265	0.743	-3.28	0.491 (inactive)	-0.995	-1.49	0.441 (inactive)
CC(C)OC(=O)C=C1C[C@@H](c2ccccc2C(F)(F)F)O[C@@H](c2ccccc2C(F)(F)F)O1	-0.677	-0.984	0.761	0.737	0.217	0.752	0.341 (inactive)	0.589	-0.541	1.08 (inactive)
COc1ccc([Si](C)(C)[C@H]2[C@H](CC(=O)N3CCC[C@H]3CO)O[C@@]3(C(=O)N(Cc4cccc(N5C(=O)c6cccc7cccc5c67)c4)c4ccccc43)[C@@H]2C)cc1	-0.577	0.453	-0.507	-1.99	-3.99	1.12	-0.69 (inactive)	-1.12	-0.388	-0.892 (inactive)
O=C1O[C@H](c2ccccc2)[C@H](c2ccccc2)N2[C@H]1[C@@H](C(=O)N1CCN(c3ncccn3)CC1)[C@]1(C(=O)Nc3ccc(C#CC4=CCCCC4)cc31)[C@H]2c1ccc(O)cc1	0.645	0.301	0.469	-0.36	-1.91	-1.49	1.44 (inactive)	-0.745	-0.75	-0.526 (inactive)
O=C1c2ccccc2[C@@]2(Cc3ccccc3N(CC(F)(F)F)C2=O)[C@H](c2ccc(CO)cc2)N1Cc1ccccc1Cl	0.609	0.889	-0.0395	-0.354	-0.936	-0.0535	-0.483 (inactive)	-0.131	0.165	-0.142 (inactive)
CCOC(=O)[C@H]1C/C=C/C[C@H](C(=O)OCC)C(=O)O[C@H]2[C@@H](OC)O[C@H](CO)[C@@H](OC(=O)Nc3cccc(F)c3)[C@@H]2OC1=O	-3.9	-0.502	-5.19	-3.3	-4.16	-3.56	1.84 (inactive)	-0.959	-1.99	-5.95 (inactive)
CCCC=C(CCC)[C@@H](NC(=O)Oc1ccc(F)cc1)c1ccc(C(=O)OC)cc1	-1.33	-0.609	0.0049	-1.43	-2.42	6.8	0.261 (inactive)	-0.754	-1.44	0.717 (inactive)
[N-]=[N+]=NCc1ccccc1C[C@@]1(C(=O)NCC(O)CO)N=C(c2ccc(OCCCO)cc2)O[C@@H]1c1ccccc1N=[N+]=[N-] (stereo not given in full)	-2.46	0.223	-1.75	-2.92	-3.45	-0.158	-0.731 (inactive)	-1.19	-0.999	-3.5 (inactive)
COC(=O)[C@@]1(Cc2ccc(OC)cc2)[C@H]2c3cc(C(=O)N(C)C)n(CCN4CNCC4=O)c3C[C@H]2CN1C(=O)c1ccccc1	-0.663	-0.261	-0.254	0.316	0.177	-0.812	0.489 (inactive)	-0.111	-1.28	0.367 (inactive)
[N-]=[N+]=Nc1ccccc1[C@H]1OC(c2ccc(OCCCO)cc2)=N[C@@]1(Cc1ccccc1)C(=O)O	1.98	0.276	0.73	-0.0876	-0.532	-0.107	0.222 (inactive)	-0.0546	-1.2	-0.724 (inactive)
CC1CC/C=C\[C@H]2OC34C=CCN(c5ccc(Cl)cc5)C(=O)[C@H]3N(CCO)C(=O)[C@]4(C)C2C(=O)O1 (stereo not given in full)	-0.562	0.594	0.107	0.246	0.0105	-0.472	-0.54 (inactive)	0.27	2.04	-0.428 (inactive)
O=C1OCCC/C=C\[C@H]2OC34C=CCN(CCN5CCOCC5)C(=O)[C@H]3N(CCCO)C(=O)[C@@H]4C12 (stereo not given in full)	-0.235	1.01	-0.631	1.19	-0.87	-1.01	-0.734 (inactive)	0.806	0.486	0.116 (inactive)
CCOC(=O)C[C@H]1[C@H](OC(=O)c2cc3ccccc3oc2=O)[C@@H](NC(=O)C2CCCCC2)c2cc(OCCCO)ccc2N1C(=O)c1ccccc1	-0.11	3.15	0.914	0.172	-0.594	1.36	-0.186 (inactive)	-0.848	0.739	-0.713 (inactive)
N#Cc1ccc(NN2C(C(O)c3c(F)cccc3Cl)C=CC3C(=O)N(c4ccccc4)C(=O)C32)cc1 (stereo not given)	0.212	-0.684	0.0972	-0.0928	-0.91	-1.41	-1.82 (inactive)	-0.275	-0.0893	-0.0273 (inactive)
O=C1NC(=O)C2C1C=CC(C(O)c1cccc3ccccc13)N2Nc1ccccn1 (stereo not given)	0.428	-0.608	-0.32	0.002	-0.0565	0.15	-0.0987 (inactive)	-0.216	-0.184	-0.721 (inactive)
COc1ccc(C(O)C2C=CC3C(=O)N(C)C(=O)C3N2N2CCCCC2)c2ccccc12 (stereo not given)	-1.01	-1.14	-0.086	-0.142	0.768	-0.874	-1.08 (inactive)	-0.0496	0.028	-0.825 (inactive)
CCCC[C@@H]1C[C@H]1[C@@H](NC(=O)c1ccco1)c1ccc(C(=O)OC)cc1	-1.06	-1.16	-0.998	-1.77	-2.42	-2.68	-2.2 (inactive)	-0.705	-1.19	-0.136 (inactive)
CN1C(=O)C2C=CC(C(O)C3CCCCC3)N(Nc3ccc([N+](=O)[O-])cc3[N+](=O)[O-])C2C1=O (stereo not given)	-0.798	-0.156	-0.905	-0.193	-0.849	-1.18	-0.299 (inactive)	0.464	0.314	0.421 (inactive)
CC(C)C(=C=CC[C@@H](O)c1ccccc1OCCO)CCO	0.855	-1.23	-0.902	-0.314	0.168	-1.03	0.235 (inactive)	0.719	-0.0293	0.215 (inactive)
COc1cc2c(cc1OC)CN(C(=O)[C@@H]1[C@H]3C(=O)O[C@H](c4ccccc4)[C@H](c4ccccc4)N3[C@H](c3ccc(O)cc3)[C@@]13C(=O)Nc1ccc(C#CC4(O)CCCCCC4)cc13)CC2	0.192	0.284	1.37	0.132	-0.0905	-0.769	-0.771 (inactive)	-0.767	-0.401	1.05 (inactive)
CN1C(=O)[C@]2(Cc3ccccc3)N=C(c3ccc(OCCCO)cc3)O[C@@H]2c2ccccc21	-1.55	1.71	-1.68	-1.76	-4.34	0.288	0.686 (inactive)	-1.16	-0.976	-1.81 (inactive)
CC(C)C[C@@H]1NC(=O)[C@H]2C[C@@H](C(=O)NCCCCCCN(C)C)[C@@H](c3ccc(O)cc3)N2C1=O	-1.06	-0.0009	-0.59	0.235	-1.28	-0.438	0.186 (inactive)	0.664	-0.601	-0.743 (inactive)
C=CC[C@@]1(C(=O)N(C)C)N=C(c2ccc(OCCCO)cc2)O[C@@H]1c1ccccc1N=[N+]=[N-]	0.459	-0.423	0.571	-0.761	-1.51	-0.328	1.04 (inactive)	-0.874	-1.31	-1.48 (inactive)
CC1CC/C=C\[C@H]2OC34C=CCN(Cn5nnc6ccccc65)C(=O)[C@H]3N(C(CO)C(C)C)C(=O)[C@@H]4C2C(=O)O1 (stereo not given in full)	0.101	0.0716	0.0778	0.654	-0.872	-0.388	-0.573 (inactive)	-0.637	-0.454	0.238 (inactive)
